From PubChem BioAssay (NCI)
About 83,000 compounds went through this panel and 20% of them were active in at least one assay; those are over-represented in the sample as a whole.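 Note: values are percent growth. 100 is the growth of untreated cells, values between 100 and 0 indicate rising inhibition; between -100 and 0 indicates cell death.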 Activity calls are given as the source filed them. How the source made its calls: active means growth percent below 10; inactive means the rest.

Tests used:
Experiment in all cases: NCI-60 one-dose screen, 48 h (100 = growth as untreated, 0 = no growth, -100 = all killed)
Conditions in all cases: 10 µM unless noted
SR leukemia = test system: SR leukemia
RPMI-8226 leukemia = test system: RPMI-8226 leukemia
OVCAR-8 ovarian = test system: OVCAR-8 ovarian
OVCAR-5 ovarian = test system: OVCAR-5 ovarian
OVCAR-4 ovarian = test system: OVCAR-4 ovarian
SK-OV-3 ovarian = test system: SK-OV-3 ovarian
IGROV1 ovarian = test system: IGROV1 ovarian
OVCAR-3 ovarian = test system: OVCAR-3 ovarian
HS 578T breast = test system: HS 578T breast
NCI/ADR-RES ovarian = test system: NCI/ADR-RES ovarian
T-47D breast = test system: T-47D breast
BT-549 breast = test system: BT-549 breast
MDA-MB-435 melanoma = test system: MDA-MB-435 melanoma
SW-620 colon = test system: SW-620 colon
MCF7 breast = test system: MCF7 breast
HCT-116 colon = test system: HCT-116 colon
HCC-2998 colon = test system: HCC-2998 colon
KM12 colon = test system: KM12 colon

Measured: growth

COc1cccc(-c2nc3occn3c2-c2ccnc(NCCNS(=O)(=O)c3cccc4ccccc34)n2)c1
inactive: SR leukemia 110% | RPMI-8226 leukemia 102% | OVCAR-8 ovarian 97.4% | OVCAR-5 ovarian 123% | OVCAR-4 ovarian 102% | SK-OV-3 ovarian 83.5% | IGROV1 ovarian 89% | OVCAR-3 ovarian 103% | HS 578T breast 105% | NCI/ADR-RES ovarian 98.8% | T-47D breast 87.3% | BT-549 breast 105% | MDA-MB-435 melanoma 102% | SW-620 colon 113% | MCF7 breast 95.5% | HCT-116 colon 99.9% | HCC-2998 colon 132% | KM12 colon 93.8%

COc1cc(C2=C(c3cn(C)c4ccccc34)COC2=O)cc(OC)c1OC
inactive: RPMI-8226 leukemia 15.2% | OVCAR-8 ovarian 24.8% | OVCAR-5 ovarian 17.3% | OVCAR-4 ovarian 21.4% | SK-OV-3 ovarian 28.3% | IGROV1 ovarian 11.1% | NCI/ADR-RES ovarian 13% | T-47D breast 22.6% | BT-549 breast 16.7% | SW-620 colon 13.7% | MCF7 breast 14.8% | KM12 colon 13.2%
active: SR leukemia 8.24% | OVCAR-3 ovarian -13.8% | HS 578T breast -6.29% | MDA-MB-435 melanoma -59.5% | HCT-116 colon 1.75% | HCC-2998 colon 0.901%

Nc1c(C(=O)Nc2cccc3cnccc23)sc2nc3c(cc12)CN(Cc1ccccc1)CC3
inactive: SR leukemia 95.5% | RPMI-8226 leukemia 99.7% | OVCAR-8 ovarian 106% | OVCAR-5 ovarian 105% | OVCAR-4 ovarian 105% | SK-OV-3 ovarian 111% | IGROV1 ovarian 99.9% | OVCAR-3 ovarian 108% | HS 578T breast 104% | NCI/ADR-RES ovarian 112% | T-47D breast 102% | BT-549 breast 100% | MDA-MB-435 melanoma 108% | SW-620 colon 104% | MCF7 breast 96.5% | HCT-116 colon 100% | HCC-2998 colon 115% | KM12 colon 102%

COc1ccc(C(=O)c2nc3ccccc3n2CC(=O)c2ccc(F)cc2)cc1
inactive: SR leukemia 41.8% | RPMI-8226 leukemia 81.8% | OVCAR-8 ovarian 89.5% | OVCAR-5 ovarian 82.5% | OVCAR-4 ovarian 73.8% | SK-OV-3 ovarian 116% | IGROV1 ovarian 86.6% | OVCAR-3 ovarian 84.1% | HS 578T breast 103% | NCI/ADR-RES ovarian 58.3% | T-47D breast 91.6% | BT-549 breast 93.2% | SW-620 colon 46% | MCF7 breast 62.9% | HCT-116 colon 89.5% | HCC-2998 colon 65.3% | KM12 colon 56.2%
active: MDA-MB-435 melanoma -16.4%

CC(C)(C)c1cc(/C=N/NC(=O)c2ccccc2NC(=O)c2cccs2)c(O)c(C(C)(C)C)c1
active: SR leukemia -27.2% | OVCAR-4 ovarian -34.6% | OVCAR-3 ovarian 6.92% | HCT-116 colon 9.85%
inactive: RPMI-8226 leukemia 32.5% | OVCAR-8 ovarian 10.1% | OVCAR-5 ovarian 67.7% | SK-OV-3 ovarian 31.8% | IGROV1 ovarian 36.3% | HS 578T breast 71.5% | NCI/ADR-RES ovarian 18.8% | T-47D breast 29.4% | BT-549 breast 57.4% | MDA-MB-435 melanoma 51.8% | SW-620 colon 17.1% | MCF7 breast 18.1% | HCC-2998 colon 30.9% | KM12 colon 25.6%

C#CCNC(=O)[C@]1(C)CC[C@]2(C)CC[C@@H]3C(=CC[C@H]4[C@@]3(C)CC[C@H]3C(C)(C)C(=O)CC[C@]43C)[C@@H]2C1
inactive: SR leukemia 55.9% | RPMI-8226 leukemia 69.1% | OVCAR-8 ovarian 96.8% | OVCAR-5 ovarian 102% | OVCAR-4 ovarian 91.4% | SK-OV-3 ovarian 92.1% | IGROV1 ovarian 60.1% | OVCAR-3 ovarian 95.7% | HS 578T breast 126% | NCI/ADR-RES ovarian 94.2% | T-47D breast 77.1% | BT-549 breast 101% | MDA-MB-435 melanoma 97.3% | SW-620 colon 105% | MCF7 breast 83.3% | HCT-116 colon 81% | HCC-2998 colon 101% | KM12 colon 92.3%

CCN(CC)c1ccc(/C=N/NC(=O)CSc2nc3ccccc3c(=O)n2CCc2ccc(S(N)(=O)=O)cc2)c(O)c1
active: RPMI-8226 leukemia -31.5% | OVCAR-8 ovarian 8.51% | OVCAR-3 ovarian 1.89%
inactive: SR leukemia 13.8% | OVCAR-5 ovarian 47.7% | OVCAR-4 ovarian 19.7% | SK-OV-3 ovarian 41.1% | IGROV1 ovarian 13.7% | HS 578T breast 46.3% | NCI/ADR-RES ovarian 82.6% | T-47D breast 13.9% | BT-549 breast 45.2% | MDA-MB-435 melanoma 31.9% | SW-620 colon 27% | MCF7 breast 11.1% | HCT-116 colon 10.7% | HCC-2998 colon 35.8% | KM12 colon 19.1%

O=c1[nH]nc(-c2ccccc2)c2sc3ncc(-c4ccc(Br)cc4)n3c12
inactive: SR leukemia 26.1% | RPMI-8226 leukemia 12.4% | OVCAR-8 ovarian 46.5% | OVCAR-5 ovarian 90.4% | OVCAR-4 ovarian 85.5% | SK-OV-3 ovarian 70.6% | IGROV1 ovarian 40.4% | HS 578T breast 32.4% | NCI/ADR-RES ovarian 98.2% | T-47D breast 43.1% | BT-549 breast 52.1% | SW-620 colon 35% | MCF7 breast 28.9% | HCT-116 colon 16.6% | HCC-2998 colon 89.8% | KM12 colon 33.9%
active: OVCAR-3 ovarian 0.339% | MDA-MB-435 melanoma -25.7%

C=C1C(=O)O[C@H]2[C@H]1CC/C(C(=O)NCCCCCNC(=O)/C1=C/CC[C@@]3(C)O[C@H]3[C@H]3OC(=O)C(=C)[C@@H]3CC1)=C\CC[C@@]1(C)O[C@@H]21
inactive: SR leukemia 83.6% | RPMI-8226 leukemia 95.5% | OVCAR-8 ovarian 103% | OVCAR-5 ovarian 93.9% | OVCAR-4 ovarian 116% | SK-OV-3 ovarian 120% | IGROV1 ovarian 101% | OVCAR-3 ovarian 103% | HS 578T breast 104% | NCI/ADR-RES ovarian 103% | T-47D breast 94.2% | BT-549 breast 98.2% | MDA-MB-435 melanoma 105% | SW-620 colon 101% | MCF7 breast 88.2% | HCT-116 colon 87% | HCC-2998 colon 105% | KM12 colon 103%

O=C(CCN1CCCC1)Nc1ccc2c(Nc3ccc(F)cc3)c3ccccc3nc2c1
active: SR leukemia -20.9% | RPMI-8226 leukemia -37.1% | OVCAR-8 ovarian 4.18% | OVCAR-4 ovarian -16.1% | IGROV1 ovarian 0.357% | OVCAR-3 ovarian -31.5% | T-47D breast 7.84% | MDA-MB-435 melanoma -94.9% | SW-620 colon -25% | MCF7 breast -19.9% | HCT-116 colon -54.2% | HCC-2998 colon -80.3% | KM12 colon 0.928%
inactive: OVCAR-5 ovarian 12.9% | SK-OV-3 ovarian 38.4% | HS 578T breast 25.2% | NCI/ADR-RES ovarian 33.8% | BT-549 breast 51.2%

CCNC(=O)Oc1ccc(/C(=C(\C)c2ccccc2)c2ccc(OCCN(CC)CC)cc2)cc1
inactive: SR leukemia 26.1% | RPMI-8226 leukemia 74.6% | OVCAR-8 ovarian 78.3% | OVCAR-5 ovarian 88.2% | OVCAR-4 ovarian 80.8% | SK-OV-3 ovarian 83.9% | IGROV1 ovarian 84.3% | OVCAR-3 ovarian 93.7% | HS 578T breast 69% | NCI/ADR-RES ovarian 85% | T-47D breast 46.3% | BT-549 breast 76.1% | MDA-MB-435 melanoma 71% | SW-620 colon 82.6% | MCF7 breast 28.8% | HCT-116 colon 55.7% | HCC-2998 colon 91.5% | KM12 colon 72.1%

CC(=O)OC[C@]12CC[C@@H](C(=O)CBr)[C@@H]1[C@H]1CC[C@@H]3[C@@]4(C)CC[C@H](OC(C)=O)C(C)(C)[C@@H]4CC[C@@]3(C)[C@]1(C)CC2
active: SR leukemia 4.82% | IGROV1 ovarian -1.69%
inactive: RPMI-8226 leukemia 91.4% | OVCAR-8 ovarian 81.9% | OVCAR-5 ovarian 102% | OVCAR-4 ovarian 94% | SK-OV-3 ovarian 90% | OVCAR-3 ovarian 101% | HS 578T breast 101% | NCI/ADR-RES ovarian 110% | T-47D breast 85.3% | BT-549 breast 84% | MDA-MB-435 melanoma 93.3% | SW-620 colon 100% | MCF7 breast 89% | HCT-116 colon 88.2% | HCC-2998 colon 111% | KM12 colon 97.7%

CCOC(=O)c1cc(C#N)n2ccc3ccccc3c12
inactive: SR leukemia 115% | RPMI-8226 leukemia 111% | OVCAR-8 ovarian 100% | OVCAR-5 ovarian 94.2% | OVCAR-4 ovarian 95.3% | SK-OV-3 ovarian 36.5% | IGROV1 ovarian 99.7% | OVCAR-3 ovarian 102% | HS 578T breast 112% | NCI/ADR-RES ovarian 102% | T-47D breast 104% | BT-549 breast 113% | MDA-MB-435 melanoma 99.1% | SW-620 colon 97.9% | MCF7 breast 95.7% | HCT-116 colon 108% | HCC-2998 colon 106% | KM12 colon 100%

COCc1cnccc1NC1CCCCCC1
inactive: SR leukemia 101% | RPMI-8226 leukemia 104% | OVCAR-8 ovarian 96.3% | OVCAR-5 ovarian 108% | OVCAR-4 ovarian 98.6% | SK-OV-3 ovarian 111% | IGROV1 ovarian 110% | OVCAR-3 ovarian 102% | HS 578T breast 96% | NCI/ADR-RES ovarian 100% | T-47D breast 98.7% | BT-549 breast 119% | MDA-MB-435 melanoma 104% | SW-620 colon 99.3% | MCF7 breast 97.2% | HCT-116 colon 100% | HCC-2998 colon 103% | KM12 colon 100%

NS(=O)(=O)c1ccc(CCN2C(=O)C3C(C2=O)C2(Cl)C(Cl)=C(Cl)C3(Cl)C2(Cl)Cl)cc1 (stereo unspecified)
inactive: SR leukemia 98.1% | RPMI-8226 leukemia 53% | OVCAR-8 ovarian 107% | OVCAR-5 ovarian 98.2% | OVCAR-4 ovarian 96.2% | SK-OV-3 ovarian 115% | IGROV1 ovarian 97.3% | OVCAR-3 ovarian 108% | HS 578T breast 96.8% | NCI/ADR-RES ovarian 98.7% | T-47D breast 94.4% | BT-549 breast 94.8% | MDA-MB-435 melanoma 108% | SW-620 colon 105% | MCF7 breast 92.5% | HCT-116 colon 94% | HCC-2998 colon 93.8% | KM12 colon 105%

Cc1c(C(=O)NCCC(=O)NO)sc2ncnc(Nc3ccc(F)c(Cl)c3)c12
inactive: SR leukemia 111% | RPMI-8226 leukemia 110% | OVCAR-8 ovarian 101% | OVCAR-5 ovarian 108% | OVCAR-4 ovarian 109% | SK-OV-3 ovarian 129% | IGROV1 ovarian 106% | OVCAR-3 ovarian 107% | HS 578T breast 103% | NCI/ADR-RES ovarian 101% | T-47D breast 107% | BT-549 breast 114% | MDA-MB-435 melanoma 102% | SW-620 colon 101% | MCF7 breast 95.2% | HCT-116 colon 107% | HCC-2998 colon 105% | KM12 colon 104%

Cc1ccc(NC(=O)Cc2ccc(/C=C/C(=O)c3ncc[nH]3)cc2)cc1
inactive: OVCAR-5 ovarian 64.2% | OVCAR-4 ovarian 58% | SK-OV-3 ovarian 84.4% | IGROV1 ovarian 57.6% | OVCAR-3 ovarian 15.3% | HS 578T breast 42.9% | NCI/ADR-RES ovarian 38.3% | T-47D breast 38.9% | BT-549 breast 48.9% | MDA-MB-435 melanoma 28.7% | SW-620 colon 11.7% | MCF7 breast 14.5% | HCC-2998 colon 98% | KM12 colon 11.3%
active: SR leukemia 7.24% | RPMI-8226 leukemia -11.4% | OVCAR-8 ovarian 8.42% | HCT-116 colon 8.97%
